Assay results as given in PubChem BioAssay.

Assay: differential killing of epithelial or mesenchymal cells, primary screen, imaging, PC-3E GFP, TEM4-18 mCherry, co-culture (AID 1345086);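 further: cells exposed to compound for 72 h before imaging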
Conditions: imaging cell counts, measured here: mesenchymal TEM4-18 mCherry cell survival, at 1 µM

Compound | normalised cell number
CC(=O)NC1[C@@H](O)C2OC(c3ccccc3)OCC2O[C@H]1Sc1ccccc1 (some centres undefined) | 1.09
COC(=O)/C=C/C(C)=C/C=C/C(C)=C/C=C/C=C(C)/C=C/C=C(C)/C=C/C(=O)O | 1.05
COc1cc2c(cc1OC)C1C(=O)c3c(O)cc4c(c3OC1CO2)C=CC(C)(C)O4 (centres undefined) | 0.66
COC(=O)CC1C(C)(C)C(OC(C)=O)[C@@H]2[C@@H](OC(C)=O)[C@]34O[C@@]2(O)C1(C)C3CC[C@]1(C)C4=CC(=O)O[C@H]1c1ccoc1 (some centres undefined) | 0.95
COc1cc(C)c(Oc2cc(C)cc(O)c2O)c(O)c1 | 1.15
Cc1c(O)c(O)cc2oc3cc(O)cc(O)c3c(=O)c12 | 1.12
COC1=CC(=O)C(C)=C(C[C@@H](C)O)C1=O | 1.11
COC(=O)C1O[C@H](OC)[C@@H](OCc2ccccc2)[C@@H](OCc2ccccc2)C1O (some centres undefined) | 1.15
Clc1ccc2ncc(Cl)nc2c1 | 1.05
C[C@@H]1CCC2[C@](C)(CO)[C@@H](O)CC[C@]2(C)[C@@]12CC[C@@](CO)(CCO)O2 (some centres undefined) | 0.94
NC(=O)C[C@H](NC(=O)OCc1ccccc1)C(=O)O | 1.08
CC[C@H](O)c1oc(=O)cc(OC)c1C | 0.97
CCC[C@@H]1Cc2cc3c(-c4c(O)cc(O)c5c(O)c6c(cc45)C[C@@H](CCC)OC6=O)c(O)cc(O)c3c(O)c2C(=O)O1 | 1.02
COC(=O)C[C@H]1C2(C)CC34OC5(C)O[C@]6(C7/C(=C(/O)C(C)C)C(=O)O[C@@H](c8ccoc8)[C@]7(C)C(OC(C)=O)[C@@H](OC(C)=O)[C@]6(O5)C13C)[C@H](OC(C)=O)[C@@]4(O)C2OC(=O)C(C)C (some centres undefined) | 1.1
C[C@]12C=CC(=O)NC1CCC1C2CC[C@@]2(C)C1CC[C@@H]2C(=O)Nc1cc(C(F)(F)F)ccc1C(F)(F)F (some centres undefined) | 0.91
OCc1cc(Br)ccc1Cl | 1.14
C=C1[C@@H](C)C2[C@H](Cc3c[nH]c4ccccc34)NC(=O)[C@]23C(=O)/C=C/C(=O)[C@H](OC(C)=O)/C(C)=C/[C@@H](C)C/C=C/[C@H]3[C@@H]1O (some centres undefined) | 1.06
COC(=O)[C@]12Oc3c(c(O)cc4c3C3C=C[C@]5(C4)C(=C(O)c4c(O)cc(C)cc4[C@@H]5OC(C)=O)C3=O)C(O)=C1C(=O)C=C[C@@H]2O | 0.86
Cc1cc(O)c(C(=O)c2c(O)cccc2O)c(C(=O)O)c1 | 1.14
CCCCCCCCC[C@H]1O[C@]2(O)CC[C@H](O)[C@]2(O)[C@@H]1O | 0.91

Compound | normalised cell number
C/C=C/[C@@H]1CC[C@@H]2C[C@H](C)CC[C@H]2[C@]1(C)C(=O)[C@H]1OC(=O)[C@@H](CO)N(C)C1=O | 1.15
O=C(O)CCCCCCCC(O)C(O)CCCCCCO (centres undefined) | 1.13
COc1c(N2CC[C@@H](CN)C2)c(F)cc2c(=O)c(C(=O)O)cn(Cc3ccc4ccccc4c3)c12 | 0.93
O=C(O)CC1OCc2c(O)cccc21 (centres undefined) | 0.44
C=C1[C@@H](C)C2[C@H](Cc3c[nH]c4ccccc34)NC(=O)[C@]23C(=O)/C=C/[C@H](O)C(=O)/C(C)=C/[C@@H](C)C/C=C/[C@H]3[C@@H]1O (some centres undefined) | 1.08
CO[C@H]1CC(O[C@@H]2/C(C)=C/C[C@@H]3C[C@@H](C[C@]4(C=C[C@H](C)[C@@H](C5CCCCC5)O4)O3)OC(=O)[C@@H]3C=C(C)[C@@H](O)C4OC/C(=C\C=C\[C@@H]2C)[C@]43O)O[C@@H](C)C1O[C@H]1C[C@H](OC)[C@@H](O)[C@H](C)O1 (some centres undefined) | 1.1
C/C=C/[C@@H]1C=C[C@@H]2C[C@H](C)CC[C@H]2[C@]1(C)/C(O)=C1\C(=O)[C@H](CO)N(C)C1=O | 1.01
CC(C)CC1OC23SCC(c4ccccc4)N2C(=O)C1C(C)(C)S3 (centres undefined) | 1.03
COC(=O)[C@@H](C)Oc1ccc(O)cc1 | 1.18
CC1(C)C(=O)C=C[C@@]2(C)C1C=C[C@]1(C)C2CC[C@@]2(C)[C@H](c3ccoc3)OC(=O)[C@H]3O[C@]321 (some centres undefined) | 0.73
C=C(C)C#CC1=C[C@@H](O)[C@@H]2O[C@]2([C@H](O)C=C(C)C)[C@@H]1O | 0.91
C[C@@H](O)[C@H]1C(=O)N2C(C(=O)O)=C(SC3CN[C@H](C(=O)N(C)C)C3)[C@H](C)[C@H]12 (some centres undefined) | 0.99
Cc1cc(O)c2c(c1)Cc1cccc(O)c1C2=O | 1.2
O[C@@H]1[C@H](O)CO[C@H]1O | 0.86
Cc1ccc(S[C@H]2OC(CO)C(O)[C@@H]3OC(=O)N[C@H]23)cc1 (some centres undefined) | 0.99
CC1CN(c2c(F)c(N)c3c(=O)c(C(=O)O)cn(C4CC4)c3c2F)C[C@H](C)N1 (some centres undefined) | 1.02
CCC(C)[C@H]1O[C@]2(CC[C@@H]1C)C[C@@H]1C[C@@H](C/C=C(\C)[C@@H](OC3C[C@H](OC)C(O[C@H]4C[C@H](OC)[C@@H](O)[C@H](C)O4)[C@H](C)O3)[C@@H](C)/C=C/C=C3\COC4[C@H](O)C(C)=C[C@@H](C(=O)O1)[C@]34O)O2 (some centres undefined) | 0.97
CC(=O)N[C@@H]1[C@@H](OC(C)C(=O)O)[C@H](O)[C@@H](CO)O[C@H]1O (some centres undefined) | 1
COc1c(F)c(F)cc2c(=S)c(C(=O)O)cn(C3CC3)c12 | 1.04
